# Most compounds without a hit are left out; they make up all but 2.4% or so of the library.
# POLK inh = blocks human DNA polymerase kappa activity | purified Pol kappa, fluorescent DNA synthesis assay, 10 min | Potency, µM (highest dose often 107 µM), without a hit: at the top dose activity, negative = inhibition, usual class: inhibitors | 0.53% of 400,000 active | AID 588579; further: on the % scale 0 is the no-effect control and ±100 the full control effect
# Target sequence (Q9UBT6 whole entry, looked up): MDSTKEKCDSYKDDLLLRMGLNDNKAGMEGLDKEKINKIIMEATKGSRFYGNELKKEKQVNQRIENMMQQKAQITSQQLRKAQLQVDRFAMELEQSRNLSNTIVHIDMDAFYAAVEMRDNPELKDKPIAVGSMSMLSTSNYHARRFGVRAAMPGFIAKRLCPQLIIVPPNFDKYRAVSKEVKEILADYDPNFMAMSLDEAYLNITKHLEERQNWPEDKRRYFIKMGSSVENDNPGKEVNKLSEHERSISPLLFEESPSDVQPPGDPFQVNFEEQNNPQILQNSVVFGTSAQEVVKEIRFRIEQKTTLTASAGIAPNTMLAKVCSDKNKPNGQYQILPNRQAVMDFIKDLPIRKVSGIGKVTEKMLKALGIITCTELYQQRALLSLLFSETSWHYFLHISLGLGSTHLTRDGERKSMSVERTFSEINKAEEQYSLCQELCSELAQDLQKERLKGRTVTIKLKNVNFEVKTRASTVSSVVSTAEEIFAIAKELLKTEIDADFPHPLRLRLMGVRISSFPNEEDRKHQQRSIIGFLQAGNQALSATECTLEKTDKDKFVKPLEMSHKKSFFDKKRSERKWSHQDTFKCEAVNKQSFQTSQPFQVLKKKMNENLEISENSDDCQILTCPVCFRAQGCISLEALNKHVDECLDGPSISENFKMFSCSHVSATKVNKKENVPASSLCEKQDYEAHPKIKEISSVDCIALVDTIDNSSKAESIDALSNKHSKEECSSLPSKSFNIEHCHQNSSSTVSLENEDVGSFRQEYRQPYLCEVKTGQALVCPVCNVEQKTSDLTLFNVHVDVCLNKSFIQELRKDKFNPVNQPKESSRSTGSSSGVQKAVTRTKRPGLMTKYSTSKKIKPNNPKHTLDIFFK
#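 First, compounds were pin-transferred onto 10 nM Pol kappa. After 15 min at room temperature, substrate was added to 50 nM final. Fluorescence was then measured kinetically at 0 and 10 min.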
# Pol eta inh = DNA polymerase eta (human) inhibition; Q9Y253; AID 588591; 1.2% of 390,000 active; Potency, µM (doses to about 114 µM), without a hit: at the highest dose activity change, negative = inhibition, most hits filed as inhibitors; recombinant Pol eta, fluorescent DNA replication assay; further: on the % scale 0 is the no-effect control and ±100 the full control effect
#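 Pol eta at 10 nM preincubated with compounds 15 min at room temperature; reaction started with fluorescent substrate (50 nM final) and read kinetically at 0 and 10 min.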
# WRN inhibitor = WRN helicase (human) inhibition; Q14191; WRN helicase unwinding, fluorescent forked duplex, kinetic; Potency, µM (series often up to 114 µM), inactives show at the top dose activity change, negative = inhibition, usual class: inhibitors; 0.46% of 360,000 active; AID 651768; further: on the % scale 0 is the no-effect control and ±100 the full control effect; nearly all actives have a fitted effect of over 55% in size
#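 Screening of the MLSMR collection measured strand separation of a quenched forked DNA duplex (100 nM) by 20 nM WRN with 2 mM ATP, all final. Compounds were preincubated with enzyme 15 min at room temperature.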
# Pol beta inh = blocks human DNA polymerase beta activity. 1.3% of 340,000 active. AID 485314. P06746. Potency, µM (titrated, usually from 114 µM), without a hit: at the highest dose activity change, negative = inhibition, most hits filed as inhibitors. Pol beta primer extension/strand displacement, fluorescence kinetic; further: on the % scale 0 is the no-effect control and ±100 the full control effect
#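 Reaction started by 50 nM substrate onto compound-treated Pol beta (10 nM, 15 min preincubation, room temperature); plates read at 0 min and 10 min. Normalized concentration-effect data fitted by four-parameter Hill equation.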
# POLI inh = inhibitors of human DNA polymerase iota; Pol iota fluorescent replication assay, 10 min; 1% of 390,000 active; Q9UNA4; Potency, µM (titrated, usually from 115 µM), without a hit: at the highest dose activity, negative = inhibition, actives largely listed as inhibitors
#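 Pol iota at 10 nM preincubated 15 min with compounds at room temperature; reaction started with fluorescent substrate, 50 nM final. Fluorescence read kinetically at 0 and 10 min; buffer-only wells as negative control.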
# FEN1 inh = blocks human flap endonuclease 1. 0.35% of 390,000 active. Potency, µM (highest dose often 114 µM), without a hit: top-dose activity change, negative = inhibition, most hits filed as inhibitors. AID 588795. Recombinant FEN1 flap cleavage, fluorescence, 15 min; further: on the % scale 0 is the no-effect control and ±100 the full control effect; nearly all actives have a fitted effect of over 65% in size
#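 Steps: FEN1 (10 nM) dispensed; compound added by pin tool; 15 min at room temperature; substrate added to 50 nM final; reads at 0 min and 15 min; data normalized and fitted (four-parameter Hill).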
# Active calls of the source: *; ? = inconclusive; / = not tested or not shown; [ ] = dose if it differs, or a comment. The call rests on the fitted dose curve; in most records, active means well fitted curve in the direction sought with a large enough effect; inconclusive means small, poorly fitted or top-dose-only effect, or another doubt; inactive means no such curve, though single readings can be large; an effect the other way counts as inactive or inconclusive. Potency means the concentration at half of the fitted maximal effect.
SMILES,POLK inh,Pol eta inh,WRN inhibitor,Pol beta inh,POLI inh,FEN1 inh
CN(C)c1ccc(CNC(=O)CCS(=O)(=O)c2ccc3c(c2)n(C)c(=O)c(=O)n3C)cc1,0.1%,-15.9%,-9.9%,25.1µM*,4.5%,-1.7%
COc1ccc(NC(=O)c2c(NCc3cccs3)sc3c2CCCC3)cc1,-10.2%[60.1 µM],-1.4%,/,-13.5%,5.2%,-23.5%
CN(C)C(=O)Nc1cnc2ccccc2c1,4.0%,-3.0%,11.4%,21.2%,0.7%,-4.7%
CCCCOc1ccc(C(=O)Nc2onc3c2CCCC3)cc1,2.1%,-26.4%,/,0.7%,43.9%,-5.1%
CCc1ccccc1NC(=O)C1CCCN(c2ncnc3onc(C)c23)C1 (stereo unspecified),0.8%,-10.3%,/,-1.0%,16.9%,18.1%
O=c1[nH]c(CSc2nc3ccccc3s2)nc2ccccc12,0.0%,-3.7%,-3.5%,-11.5%,20.4%,13.2%
COc1ccc(CN2CC[C@H]3C=CC[C@@H](C(=O)Nc4ccc(Cl)cc4Cl)[C@H]3C2=O)cc1OC,-17.5%,/,/,/,6.3%,2.9%
CCOC(=O)c1c(C)sc(-c2c(-c3cccc(Cl)c3)[nH]c3c2c(=O)n(C)c(=O)n3C)c1O,-20.8%,/,/,-4.6%,79.4µM*,-16.2%
CC(C)(C)OC(=O)NC(Cc1ccccc1)C(O)c1ccco1 (stereo unspecified),-2.1%,/,/,/,18.5%,-6.4%
CN(C)c1ccc(/C=N\Nc2ccc([N+](=O)[O-])cc2[N+](=O)[O-])cc1Br,2.3%,/,/,/,15.0%,-3.4%
Cc1cccc(NC(=O)CSc2nc(-c3ccco3)nc3cc(=O)[nH]n23)c1,-5.6%,?,/,?,?,-16.3%
CC(C)CNc1nc(N)c([N+](=O)[O-])c(N2CCCCCC2)n1,3.0%,-20.5%,-0.8%[11.6 µM],-0.7%,-1.0%,44.7µM*
O=C(N/N=C/c1cc(Br)c(O)c(Br)c1O)c1cccnc1,-1.5%,39.8µM*,-16.8%,39.8µM*,7.1%,-18.5%
O=C1/C(=C\c2ccc(O)c(O)c2)Oc2c1ccc(O[C@@H]1O[C@H](CO)[C@@H](O)[C@H](O)[C@H]1O)c2O,31.6µM*,/,/,/,22.4µM*,?
Nc1nc(N)nc(-c2cc(Cl)ccc2Cl)n1,14.5%[60.1 µM],-2.0%,0.8%[11.6 µM],/,79.4µM*,0.7%
Cc1ccc2c(Cl)cc(Cl)c(OCC(=O)NCc3ccco3)c2n1,/,/,/,12.6µM*,/,/
Cc1cccc(NC(=O)Cn2cc(C(=O)c3ccco3)c3ccccc32)c1C,-38.9%,79.4µM*,/,?,?,0.5%
CC[C@H](C)[C@H](NC(=O)[C@H](CC(=O)O)NC(=O)[C@H](CC(C)C)NC(=O)[C@H](NC(C)=O)C(c1ccccc1)c1ccccc1)C(=O)N[C@H](C(=O)N[C@@H](Cc1c[nH]c2ccccc12)C(=O)O)[C@@H](C)CC,11.0%[60.1 µM],/,/,/,/,/
Cc1ccccc1NC(=O)CSc1nnc(-c2ccco2)c(-c2ccco2)n1,31.6µM*,50.1µM*,39.8µM*,14.1µM*,10µM*,56.2µM*
CCNC(=O)CSc1ncnc2sccc12,-17.3%,22.4µM*,-32.4%,?,?,4.4%
c1ccc(Cc2nnc3sc(-c4ccco4)nn23)cc1,79.4µM*,25.1µM*,?,-15.3%,39.8µM*,?
COc1cccc(OC)c1-c1cc(CCCc2cc(-c3c(OC)cccc3OC)nc3ccccc23)c2ccccc2n1,2.0%,/,/,/,?,?
CCOc1nc(N=C(N)N)nc2c(C)cccc12,7.8%,8.2%,9.2%[11.6 µM],111.2%,-3.5%,44.7µM*
O=c1oc2c3c4c(cc2s1)CCCN4CCC3,?,?,?,22.4µM*,11.2µM*,?
N#CC1=C2SCN(C3CCCCC3)CN2C(=O)CC1c1ccc(F)cc1 (stereo unspecified),-15.8%,-19.4%,/,-16.4%,25.1µM*,-2.8%
SMILES,POLK inh,Pol eta inh,WRN inhibitor,Pol beta inh,POLI inh,FEN1 inh
O=C(O)c1cccc(NC(=O)c2cccc(S(=O)(=O)Nc3cccc(C(=O)O)c3)c2)c1,-4.3%[60.1 µM],13.5%,/,0.2%,6.4%,1.4%
Cc1onc(-c2ccccc2)c1C(=O)Nc1sc2c(c1C#N)CCC2,?,28.2µM*,50.1µM*,20µM*,20µM*,?
Cc1cc(C)n(CCc2nc(-c3cccs3)cs2)n1,-18.6%,-6.4%,-15.0%,3.8%,-8.3%,-2.4%
Nc1ccc2cc3ccccc3cc2c1,9.8%,-8.5%,-0.2%,/,49.6%,0.9%
COc1cc2c(NC3CCN(C)CC3)nc(N3CCCN(C)CC3)nc2cc1OCCCCCN,?,/,/,/,?,8.91µM*
CCOc1ccc(NC(=O)Nc2ccc3nsnc3c2)cc1,-10.3%,-0.6%,0.4%,2.5%,7.9%,-18.8%
Nc1cccn2c(-c3ccc(Cl)cc3)cnc12,-8.9%,-13.7%,-8.2%[57.1 µM],-0.6%,15.9%,-24.6%
O=[N+]([O-])c1ccccc1S(=O)(=O)Nc1ccc(-c2ccc(N3CCCC3)nn2)cc1,-29.9%,20µM*,-1.9%[11.6 µM],/,?,7.1%
CCN1CCN(C(=O)c2ccc3c(c2)N(Cc2cccc(F)c2)C(=O)c2ccccc2S3)CC1,-2.4%[60.1 µM],?,/,?,?,8.9%
CCOC(=O)c1c(C)sc(-c2c(-c3cc(C)ccc3C)[nH]c3c2c(=O)n(C)c(=O)n3C)c1O,-22.7%,?,/,5.62µM*,?,-0.2%
Cc1ccccc1NC(=O)C(=Cc1ccc(C(=O)O)cc1)C(=O)Nc1ccccc1C,-3.1%,56.2µM*,-18.6%,5.2%,?,-2.4%
COCCn1c(SCc2nc3sc(C(=O)OC)c(C)c3c(=O)[nH]2)nc2ccccc21,-1.0%,?,-5.5%,-4.9%,3.6%,-13.1%
O=c1ccc(C(F)(F)F)cn1Cc1cc(=O)n2cc(Br)ccc2n1,?,-1.7%,-6.4%,12.6µM*,?,-11.2%
Fc1cccc2sc(Nc3nnc(-c4ccco4)o3)nc12,-27.9%,?,?,17.8µM*,?,-25.4%
Cc1cc(C)cc(NC(=O)c2sc3nc[nH]c(=O)c3c2C)c1,-7.9%[60.1 µM],8.2%,/,18.7%,-9.4%,1.0%
COc1ccc(C2C(C(=O)Nc3cccnc3)=C(C)Nc3nc(-c4ccc(OC)c(OC)c4)nn32)cc1 (stereo unspecified),4.9%,-7.8%,/,?,-16.2%,1.4%
O=S(=O)(NCCNC/C=C/c1ccc(Br)cc1)c1cccc2cnccc12,4.6%[19.4 µM],-6.3%[57.1 µM],/,7.7%[57.1 µM],-0.6%[58.9 µM],/

# Screens deposited in PubChem by National Center for Advancing Translational Sciences (NCATS).
